For four molecules, binding signal results are on record in publication PMC12864922, “TDP-43 directly inhibits mRNA accumulation in neurites through modulation of mRNA stability”.

The labels stand for the following.
B1: ENSMUSG00000032194.167|Kank2 (ssRNA)
RNA: GGGAGUUCUACAGUCCGACGAUCGCUUCGAUAUCCGCAUGCUAAGAGUAAACAGAGACUGUGAUACUGACCAAGUACAGGCGCUCGCUAUGAAGCCCAUAUGUUCCUGAUUAAGAGCUGGCUGGCCUCAGAGCACUCCCAGAACUAGCUUAAAGUGACAGGCUUUGCUGAAAUCCAAAGGGACAAAAGAGUAGUUUUAUGUUUGUGUGUUUGUUUUUAAUGCCCUGGAGCUCCUGCUGGUGACAGGAGAGACAGACAGGCUGCACCUUUCUCUAACUGGGGUUCCUUUCUGGCCCCAGGAUCUCUCUUGCGGUCGCACUAGUGUGGAAUUCUCGGGUGUCAAGG
B2: ENSMUSG00000061578.337|Ksr2|72:76 (ssRNA)
RNA: GGGAGUUCUACAGUCCGACGAUCGCUUCGAUAUCCGCAUGCUAACCAGUCACCUGCCUCCCAGGGUUCUGCCUUGCCCUUAAGCUAGGGUCCUUCAAGCAUCCACAGACUUAGACACACGUGGUAACAUGCUUGUAAUCCUGGCACUCUGGAGGCUGAGGCAGGAGGAUAACAAGUCUAGACUAUAUAUGAUUUCUGAGGGUCUGUUAGUGAAUAAGUACCUGGAUGACAUGGGACAAGUCCCAGCCUUCCCUGCUCCUGCGCUGCUCUUCCUCUUAUGGGAUAGGGUCUAGGUCAAAUGUCACUCUUGCGGUCGCACUAGUGUGGAAUUCUCGGGUGUCAAGG
B3: ENSMUSG00000061578.1309|Ksr2 (ssRNA)
RNA: GGGAGUUCUACAGUCCGACGAUCGCUUCGAUAUCCGCAUGCUAUCUGCACCCAACUGAAUCUCCCACCCUCAAGUGUACCUCUCAGGAUAUCCCCAGGCACACGAAGAUGGAAUGGAAAGCCAGUGGGUAUCUCCCACCCACUUAGAUGCUGAUGGCCUGGGACUAUAAACAGGGACAGUUGGGUCUCCUAAGGAAUAGCUUCCAGGUCCAGGAUGCUGGCAUCUCCCAGAGAGAACUCCAUCCCCUGACCACCAAGGCCUUUGUAGAAGCAGGAAUCUCUUCCUCCUGUCCCACAGCCCCCACUCUUGCGGUCGCACUAGUGUGGAAUUCUCGGGUGUCAAGG
B4: ENSMUSG00000029636.197|Wasf3 (ssRNA)
RNA: GGGAGUUCUACAGUCCGACGAUCGCUUCGAUAUCCGCAUGCUAGACUUCCCCUCUCCUGCCCUGAUCCUUUUUACCAAAUGGCGAUUCCAUAGUCCUGGCUGAGGCAGGGGCUCAAAGUCCAGUGUCUGCUUUGCAAUUCUGGAAGGACAGCUGCUUAUUUAAAUAAGUCUGUGAUAUCCGCAGGCUUGGGUUACAGGGAGGACCUUGCAGAGGGACCAGGACACUGCCUUCCCUUAGGUGCAUUAUUUACGUGGCCUGCAGCUCUUAAUAUCUCUCACUGUUUAUGAAAAGAAAGAUUCAGACUCUUGCGGUCGCACUAGUGUGGAAUUCUCGGGUGUCAAGG

Over roughly 9,900 sequences, “r (bound/input frequency ratio)” has its median near 0.7; the highest 2% begin near 6.5. Shown is part of a subset that was picked to be rich in the highest values.

The target of this assay is TDP-43 (Homo sapiens, UniProt Q13148 1-414). Briefly: RNA Bind-n-Seq with designed 260-mer pool; 25 mM Tris-HCl, 150 mM KCl, 3 mM MgCl2, BSA (printed 500 mg/mL), 20 units/mL SUPERase IN; pH not stated; 500 nM RNA pool, 1 h, 4 C; TDP-43 5, 50, 500 nM; high values mean tight binding. Conditions: protein: recombinant; tags: SBP (GST cleaved off with PreScission; pGEX-GST-SBP). In a few lines: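 The incubation lasted 1 h at 4 °C and used 500 nM of an in vitro-transcribed 260-nt 3′ UTR oligo pool with recombinant SBP-tagged TDP-43 at 5, 50 or 500 nM immobilized on streptavidin beads. It took place in 25 mM Tris-HCl, 150 mM KCl, 3 mM MgCl2, BSA and SUPERase IN. Bound RNA was washed, eluted with biotin, converted to cDNA, PCR-amplified and sequenced to give R, each oligo's normalized abundance in the bound sample divided by that in input. Two independent protein batches provided the duplicates.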
TDP-43, sequence (Q13148 whole entry): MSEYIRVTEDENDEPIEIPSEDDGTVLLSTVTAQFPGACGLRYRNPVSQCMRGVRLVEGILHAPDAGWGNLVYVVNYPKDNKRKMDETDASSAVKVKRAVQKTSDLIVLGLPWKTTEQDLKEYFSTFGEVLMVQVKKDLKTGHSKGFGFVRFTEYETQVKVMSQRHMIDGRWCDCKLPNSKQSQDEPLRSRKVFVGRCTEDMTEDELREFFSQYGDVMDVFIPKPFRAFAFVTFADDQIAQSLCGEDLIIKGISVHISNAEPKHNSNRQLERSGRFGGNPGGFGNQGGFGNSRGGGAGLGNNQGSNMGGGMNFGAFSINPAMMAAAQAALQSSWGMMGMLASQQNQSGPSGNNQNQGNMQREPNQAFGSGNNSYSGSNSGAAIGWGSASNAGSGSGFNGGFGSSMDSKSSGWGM
For B1, the binding signal was 3.92 R (bound/input frequency ratio).
Take B2: the binding signal was 0.335 R (bound/input frequency ratio).
Take B3: the binding signal was 0.602 R (bound/input frequency ratio).
For the molecule B4, the binding signal was 0.304 R (bound/input frequency ratio).
